The values below come from PubChem BioAssay (NCI).

The panel holds about 83,000 compounds, 20% with a hit somewhere; the sample as a whole holds those more often.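 In brief: 96-well plates, 48 h treatment, single concentration, percent growth endpoint.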 Calls of active or inactive are those of the source.

In the assay the test system is NCI-H322M lung. In words: NCI-60 one-dose screen, 48 h (100 = growth as untreated, 0 = no growth, -100 = all killed). The following applies: 10 µM unless noted. As for the experimental part:
Growth inhibition of the NCI-H322M human Non-Small Cell Lung tumor cell line is measured as a screen for anti-cancer activity. Cells are grown in 96 well plates and exposed to the test compound for 48 hours. Compounds are tested at a single concentration, which is 10^-5 M for most compounds. The reported endpoint is percent growth (GI% or GIPRCNT), where numbers from 0 - 100% represent growth inhibition, and numbers from -100% - 0 represent cell death. For example, a value of 40 represents 60% growth inhibition. A value of 0 means no net growth occurred over the course of the experiment. A value of -40 indicates 40% of cells at the beginning of the experiment died by the end of the experiment. A value of -100 means all cells are dead at the end of the experiment.
NCI-60 Human Tumor Cell Lines Screen was performed using the standard one-dose NCI protocol, which is described in more detail at https://dtp.cancer.gov/discovery_development/nci-60/default.htm.
Compounds with GIPRCNT values below 10 were considered active. Activity score was based on GIPRCNT using the following formula: […]
Score is 0 for GIPRCNT values of 100 or above, 50 for GIPRCNT values of 0, and 100 for GIPRCNT values of -100.
`CN(C)c1ccc(C(=O)c2ccc(N(C)C)c(N)c2)cc1N`: the growth was 49.3% (inactive). As to `O=C1c2cccc3cccc(c23)C(=O)N1CC#Cc1ccc2c3c(cccc13)C(=O)N(CCO)C2=O`, the growth was 94.9% (inactive).

Take `COC(=O)C(N)CSC(c1ccccc1)(c1ccccc1)c1ccccc1` (stereo not given): the growth was 9.37% (active). With `O=C(/C=C/c1cccc(O)c1)c1ccccc1O`, the growth is 98.4% (inactive). For the compound `C=C(C)[C@@H]1CC[C@]2(C(=O)N3CCN(CC)CC3)CC[C@]3(C)[C@H](CC[C@@H]4[C@@](C)(CCC(=O)N5CCN(CC)CC5)[C@H](C(=C)C)CC[C@]43C)[C@@H]12`, the growth is 89% (inactive). The same measure for `C[C@@H](C(=O)O)c1ccc2c3cc(Cl)ccc3n(Cc3cc(=O)oc4ccc(Cl)cc34)c2c1`: 86.3% (inactive). With `COc1cc(/C=C/c2cc(/C=C/c3ccc(O)c(OC)c3)n(-c3ccc(Cl)cc3)c(=O)n2)ccc1O` the figure was 82% (inactive); with `Cn1cc(-c2csc(-c3c[nH]c4ccccc34)n2)c2cccnc21`, 56.1% (inactive). Regarding `c1ccc(CN2C(c3ccccc3)=Nc3ccccc3C2c2c[nH]c3ccccc23)cc1` (stereo not given), the growth was 60.6% (inactive). Turning to `Cn1cc(-c2csc(-c3cn(CCCN4CCCCC4)c4ccc(F)cc34)n2)c2cccnc21`, the growth is 86.8% (inactive). `CC(=O)OCCCCCCn1c2ccccc2c2c3c(c4c5ccccc5n(C)c4c21)C(=O)N(O)C3=O`: the growth is 77.4% (inactive). For the compound `COc1ccc(/C(=C\c2ccc3c(c2)OCO3)C(=O)Nc2nc3ccccc3s2)cc1OC`, the growth was 91.4% (inactive). For `O=C(NCN1C(=O)c2cccc3cccc(c23)C1=O)N1CCC(Cc2ccccc2)CC1`, the growth was 105% (inactive). Turning to `OCC(CO)(CCl)CCl`, the growth is 112% (inactive). Turning to `N#C/C(=C\c1ccc(-c2ccc(Cl)cc2)o1)c1nc(-c2ccco2)cs1`, the growth was 91.6% (inactive). Take `CC(CNc1nc(Nc2ccc(Cl)c(Cl)c2)nc(C(Cl)(Cl)Cl)n1)N(C)C` (stereo not given): the growth is 27.6% (inactive). Consider `Cc1cc(N(CCNc2ccnc3cc(Cl)ccc23)Cc2ccco2)nc(Cl)n1`, for which the growth is 12.6% (inactive). With `C=C(C)[C@@H]1CC[C@]2(CN)CC[C@]3(C)[C@H](CC[C@@H]4[C@@](C)(CCCN)[C@H](C(=C)C)CC[C@]43C)[C@@H]12` the figure was 90.2% (inactive); with `Cn1c2ccccc2c2c3c(c4c5cccnc5[nH]c4c21)C(=O)N(O)C3=O`, 62.6% (inactive); with `CN(C)CCCCC(C(=O)CBr)(c1ccccc1)c1ccccc1`, 74.5% (inactive). As for `Nc1c2c(nc3ccc(Cl)cc13)CC(c1ccccc1)CC2=O` (stereo not given), the growth is 62.1% (inactive). Take `COC1=C(Br)C(=O)C(OC)=C(Br)C1=O`: the growth was 98.1% (inactive). As for `COc1ccc(NC(=O)c2ccoc2COc2ccccc2)cc1`, the growth was 101% (inactive). In the case of `CC1(c2ccccc2)OC1C(=O)O` (stereo not given), the growth was 97.9% (inactive). In the case of `COc1cc2[nH]c(C(=O)c3cc(OC)c(OC)c(OC)c3)c(N)c2cc1C#CCO`, the growth was 43.6% (inactive). The same measure for `CCN(CC)c1ccc(/C=C/c2cc(C)c3ccccc3n2)cc1`: 101% (inactive); for `COC(=O)[C@@H]1[C@H]2C[C@H]3c4[nH]c5cc(OC)ccc5c4CCN3C[C@@H]2C[C@H](OC(=O)/C=C/c2ccnc(OC)c2)[C@H]1OC`: 83.2% (inactive). For `Nc1c(C(=O)Nc2cccc(Cl)c2)sc2ncc(Cl)cc12`, the growth was 64.7% (inactive).

Regarding `COc1cc(/C=C2\C(=O)N(CC(O)COc3cc(O)c4c(=O)cc(-c5ccccc5)oc4c3)c3ccccc32)cc(OC)c1O` (stereo not given), the growth is 96.5% (inactive). On to `Nc1ccc(Br)cn1`, for which the growth was 104% (inactive). Take `Cc1ccc(S(=O)(=O)Nc2ccc(-c3cc(-c4cccc(F)c4)c(C#N)c(N)n3)cc2)cc1`: the growth is 72.2% (inactive).

Consider `O=C(c1ccccc1)C(CN1CCOCC1)c1ccccc1` (stereo not given), for which the growth is 84.7% (inactive). With `CC(C)(C)c1nc(-c2ccc(O)c(O)c2)cs1` the figure was 93.2% (inactive); with `COc1ccc(C(=O)c2cc(OC)c(OC)c(OC)c2)cc1/C=C/C(=O)c1cc(OC)c(OC)c(OC)c1`, 91.2% (inactive); with `O=C(/C=C/c1ccc2ccccc2c1)Nc1ncc(Cc2ccccc2)s1`, 46.3% (inactive).

For `C[C@H]1OC(=O)/C=C/[C@@H](O)[C@@H](O)CCCCCCCC[C@@H]1O`, the growth was 96.2% (inactive). As to `Cc1ccccc1-c1nc(C(Cl)Cl)nc2cc(-c3ccccc3)nn12`, the growth was 86.3% (inactive). On to `CC(=O)O[C@@H]1CCN2C(=O)N(C)c3ccccc3[C@@H]2C1`, for which the growth is 108% (inactive). On to `C#Cc1cccc(NC(=O)C2CCCN(C(=O)CCl)C2)c1` (stereo not given), for which the growth was 111% [8.25 µM] (inactive). For the compound `COc1cc2nc(Cl)nc(Nc3cccc(C(=O)/C=C/c4ccccc4)c3)c2cc1OC`, the growth is 90.3% (inactive).
